Assay results published in PubChem BioAssay (Tox21).
Inconclusive results are not listed. Unmarked numbers belong to inactive results. Activity calls are given as the source filed them. The call rests on the fitted dose curve; in most records, active means well fitted activation curve with a large enough effect in the signal ratio in the repeat runs (not every such curve was filed as active); inconclusive means weak or mixed curves, or effect the other way; inactive means flat fitted curve, though single readings scatter; the % refers to the signal ratio.

What follows are compounds tested against Bile acid receptor (Homo sapiens) (UniProt Q96RI1) (assay: qHTS assay to identify small molecule agonists of the farnesoid-X-receptor (FXR) signaling pathway (AID 743220)). Conditions: HEK293T FXR-UAS-bla, beta-lactamase FRET ratio, 16 h; series mostly up to 62.6 µM; activation: at the top concentration.
Description: National Center for Advancing Translational Sciences [NCATS]
NIH Chemical Genomics Center [NCGC]
U.S. Environmental Protection Agency [EPA]
National Institutes of Environmental Health Sciences [NIEHS]
National Toxicology Program [NTP]
U.S. Food and Drug Administration [FDA]
The farnesoid-X-receptor (FXR), a nuclear hormone receptor, is highly expressed in liver, intestine, kidney and adrenal cortex. Natural ligands of FXR are the bile acids (Cholic acid, Chenodeoxy cholic acid etc). FXR is an important regulator of diverse metabolic pathways, including the bile acid homeostasis, lipid and glucose metabolisms. FXR regulates the expression of target genes by binding either as a monomer or as a heterodimer with the retinoid X receptor (RXR). Numerous studies have reported that FXR exerts protective function during cholestasis, diabetes, liver regeneration, and cancer. To identify compounds that activate FXR signaling, GeneBLAzer FXR-UAS-bla HEK 293T cell line (Invitrogen, Carlsbad, CA) containing a beta-lactamase reporter gene under the control of a UAS response element was used to screen the Tox21 10K compound library.
Tox21 Assay Protocol Summary:
FXR-bla cells were dispensed at 5000 cells/5uL/well in 1536-well black wall/clear bottom plates using a Multidrop Combi (Thermo Fisher Scientific, Waltham, MA) dispenser. After the assay plates were incubated at 37C and 5% CO2 for 5 h, 23 nL of compounds dissolved in DMSO, positive controls or DMSO only was transferred to the assay plate by a Pintool station (Kalypsys, San Diego, CA). The assay plates were incubated at 37C for 16 h. After 1 uL of LiveBLAzerTM B/G FRET substrate was added using a Bioraptr Flying Reagent Dispenser (FRD) workstation (Beckman Coulter, Indianapolis, IN), the plates were incubated at room temperature for 2 h, and fluorescence intensity was measured by an Envision plate reader (PerkinElmer, Shelton, CT).
On the % scale 0 is the no-effect control and ±100 the full control effect.

Bile acid receptor (Homo sapiens), sequence (Q96RI1 whole entry, looked up): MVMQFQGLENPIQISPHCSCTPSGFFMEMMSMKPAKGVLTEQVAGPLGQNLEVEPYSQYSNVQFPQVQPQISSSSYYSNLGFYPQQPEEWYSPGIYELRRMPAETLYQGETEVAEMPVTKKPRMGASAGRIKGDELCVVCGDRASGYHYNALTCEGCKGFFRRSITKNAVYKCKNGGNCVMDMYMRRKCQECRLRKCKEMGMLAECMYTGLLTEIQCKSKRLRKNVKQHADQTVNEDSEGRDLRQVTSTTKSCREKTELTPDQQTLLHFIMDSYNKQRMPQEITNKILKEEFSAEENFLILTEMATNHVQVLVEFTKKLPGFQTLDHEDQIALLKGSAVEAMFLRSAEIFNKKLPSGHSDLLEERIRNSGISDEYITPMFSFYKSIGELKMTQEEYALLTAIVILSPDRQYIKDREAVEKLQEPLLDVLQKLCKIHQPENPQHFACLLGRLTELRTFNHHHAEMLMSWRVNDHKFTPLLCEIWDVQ

SMILES | activation | outcome
CCCBr | -1.55% | 
CCOC(=O)c1cn2nc(OP(=S)(OCC)OCC)cc2nc1C | -0.47% | 
COc1ccc(C(O)(c2cncnc2)C2CC2)cc1 (stereo not given) | -1.01% | 
O=C(O)C(O)C(O)C(=O)O (stereo not given) | -1.37% | 
CCCN(CCC)C(=O)Cc1c(-c2ccc(Cl)cc2)nc2ccc(Cl)cn12 | 0.791% | 
CCCSP(=S)(OCC)Oc1ccc(SC)cc1 (stereo not given) | 3.68% | 
O=C(O)c1cc(Cl)ccc1Cl | 1.57% | 
NNCCO | 0.765% | 
O=P(OCC(Br)CBr)(OCC(Br)CBr)OCC(Br)CBr (stereo not given) | 0.497% [at 81.1 µM] | 
O=C(NCNC(=O)NC1C(=O)NC(=O)N1CO)NC1C(=O)NC(=O)N1CO (stereo not given) | 2.52% | 
CCCN(CCOc1c(Cl)cc(Cl)cc1Cl)C(=O)n1ccnc1 |  | inactive
O=C=NC1CCCCC1 | 7.1% | 
Oc1cccc(Cl)c1 | 0.69% | 
COc1ccc(C(=O)c2c(C)n(CCN3CCOCC3)c3ccccc23)cc1 | 0.622% | 
CC(C)c1ccc(OP(=O)(Oc2ccc(C(C)C)cc2)Oc2ccc(C(C)C)cc2)cc1 |  | inactive
O=C1CC[C@@]2(O)[C@H]3Cc4ccc(O)c5c4[C@@]2(CCN3CC2CC2)[C@H]1O5 | 2.09% | 
ClCc1ccccc1Cl | 0.178% [at 81.1 µM] | 
CCCCCCCCCCCCN(C)C | -0.0063% | 
C[C@H]1[C@@H]2Cc3ccc(O)cc3[C@@]1(C)CCN2C | -4.77% [at 232 µM] | 
CCOC(C(=O)OCCN(C)C)(c1ccccc1)c1ccccc1 | -0.118% | 

SMILES | activation | outcome
CC[N+]1(CCOC(=O)C(O)(c2ccccc2)c2ccccc2)CCCCC1 | 4.57% | 
Cc1nc(N(C)C)nc(OC(=O)N(C)C)c1C | -1.42% | 
C=CCc1ccccc1O | 2.04% | 
c1ccc2c(c1)sc1ccccc12 |  | inactive
OCCSSCCO | -0.738% | 
O=C(N/N=C/c1ccc([N+](=O)[O-])o1)c1cc([N+](=O)[O-])cc([N+](=O)[O-])c1O | -6% | 
CC(=O)OC(c1ccccc1)C(Cl)(Cl)Cl (stereo not given) | 0.202% | 
CCOP(=S)(S)OCC | -0.189% [at 81.1 µM] | 
O=C(O)COc1cc(Cl)c(Cl)cc1Cl | -1.95% | 
c1ccc2sc(SNC3CCCCC3)nc2c1 | -0.708% | 
CC1(C)CC(=O)CC(C)(C)N1[O] | 3.5% | 
O=C(Cc1ccccc1)c1ccccc1 | -0.627% | 
C[N+]1(CCC(C(N)=O)(c2ccccc2)c2ccccc2)CCCCC1 | 6.51% | 
C=CC(=O)OCC | -0.0799% [at 81.1 µM] | 
CCCC[N+]1(C)[C@@H]2CC(OC(=O)[C@H](CO)c3ccccc3)C[C@H]1[C@@H]1O[C@@H]12 (stereo not given in full) | 1.25% | 
OCC1CO1 (stereo not given) |  | inactive
CCCCC1C(=O)NC(=O)N(C2CCCCC2)C1=O (stereo not given) | 1.91% | 
CCCCC(CC)COC(=O)c1c(Br)c(Br)c(Br)c(Br)c1C(=O)OCC(CC)CCCC (stereo not given) | 1.99% | 
C[C@@H]1C[C@@H]([C@H](O)CC2CC(=O)NC(=O)C2)C(=O)[C@@H](C)C1 |  | inactive
COCc1cnc(C2=NC(C)(C(C)C)C(=O)N2)c(C(=O)O)c1 (stereo not given) | -0.358% | 
